Drawing on PubChem BioAssay AID624483 (NMMLSC, 2012), this text covers fluorescence intensity for 93 compounds.

About 11,000 (3.1%) of roughly 360,000 compounds were called active. Roughly 2% stayed inconclusive and do not appear here. No stated cut-off is given here; in the data, active means fluorescence intensity above about 16000; inconclusive means no clear call, values can overlap the other calls; inactive means below that. The full list was thinned out, with actives kept by preference.

The assay is described as follows: compound fluorescence in toxin protease inhibitor counterscreen, primary screen, artefact control for toxin protease inhibitor project, biochemical, multiplex microsphere, HTS (AID 624483). The conditions noted are these: compound autofluorescence counterscreen, microsphere flow cytometry; stronger effect = higher value.
Consider `CC(C)NC(=O)C1(C)CCCCN1Cc1cccc(C(F)(F)F)c1` (stereo not drawn), for which the fluorescence intensity was 3020 (inactive).

In the case of `CCOc1ccc(CCN2C(=S)N([C@@H](CC(C)C)CN3CCC[C@@H]3CN3C(=S)NC[C@@H]3Cc3ccc(O)cc3)C[C@@H]2CC(C)C)cc1`, the fluorescence intensity is 6060 (inactive).

For `CC(=O)c1cc2c(cc1N)OCO2`, the fluorescence intensity was 22400 (active).

In the case of `COC(=O)c1ccc2nc(-c3ccc(C)cc3)c(Cc3ccc(OC)cc3C)n2c1`, the fluorescence intensity was 7150 (inactive).

With `O=C1NC(O)CCN1C1CC(O)C(CO)O1` (stereo not drawn), the fluorescence intensity is 6570 (inactive).

With `CCNC(=O)C1(C)CCCN(C(=O)c2ccc3ccccc3n2)C1` (stereo not drawn), the fluorescence intensity is 2790 (inactive).

Consider `c1cc(-c2ccc3[nH]ccc3c2)n2ccnc2c1`, for which the fluorescence intensity is 3500 (inactive).

Regarding `O=C(Cn1cc(/C=N/NC(=O)c2cccc(C(F)(F)F)c2)c2ccccc21)Nc1ccc(F)cc1`, the fluorescence intensity is 23300 (active).

For `O=C(Nc1ccc(Cl)cc1)c1cc2nc(C3CC3)cc(C(F)(F)F)n2n1`, the fluorescence intensity is 11300 (inactive).

With `CCOc1cccc(=O)c2c(C)n(CC3CCCO3)c(C)c12` (stereo not drawn), the fluorescence intensity was 22100 (active).

Consider `COc1ccc(Cl)cc1NC(=O)c1oc(C)nc1C`, for which the fluorescence intensity was 11300 (inactive).

`CCCOn1c(-n2nc(C)cc2C)nc2ccccc2c1=O`: the fluorescence intensity is 23500 (active).

On to `O=C(Nc1ccc(Cl)c(C(F)(F)F)c1)C1Cc2c(-c3ccccc3Oc3ccccc3)ccnc2O1` (stereo not drawn), for which the fluorescence intensity was 3930 (inactive).

In the case of `Cc1ccnc(SCCn2c(Br)nc3c2c(=O)[nH]c(=O)n3C)n1`, the fluorescence intensity is 2110 (inactive).

Consider `CSc1ccc(/C=N/NC(=O)c2cccc(Cl)c2)cc1`, for which the fluorescence intensity was 2570 (inactive).

As for `COc1cccc(CSc2nc3nc(C)cc(C)n3n2)c1`, the fluorescence intensity is 3360 (inactive).

`CCCNC(=O)C1(C)CCN1C(=O)Cc1ccc(-c2ccccc2)cc1` (stereo not drawn): the fluorescence intensity was 3250 (inactive).

Regarding `CCNC(=O)C1(C)CCCN(C(=O)c2c(C)noc2C)C1` (stereo not drawn), the fluorescence intensity is 2990 (inactive).

`COC(=O)c1ccc2nc(-c3ccc(Cl)cc3)c(Cc3cccc(F)c3)n2c1`: the fluorescence intensity was 6340 (inactive).

For `Clc1cccc(Cc2c(-c3cccc(Cl)c3)nc3ccc(Cl)cn23)c1`, the fluorescence intensity was 8680 (inactive).

Turning to `CNc1cncc(-c2ccc(NS(C)(=O)=O)cc2)n1`, the fluorescence intensity is 3500 (inactive).

Regarding `CCc1nc2ccc(C(=O)Nc3cccc(OC)c3)cn2c1N(CCC(C)C)CCN(C)C`, the fluorescence intensity is 3940 (inactive).

For `Cn1sc(=O)c2cc(S(=O)(=O)NC3CC3)ccc21`, the fluorescence intensity was 3800 (inactive).

`O=c1cc(C(F)(F)F)[nH]c(=O)n1C1CCCCC1`: the fluorescence intensity was 24200 (active).

Regarding `Cc1ccc(C(O)c2ncc(-c3ccccc3F)[nH]2)cc1F` (stereo not drawn), the fluorescence intensity is 3620 (inactive).

With `CC1CCCN(C(=O)Cn2c(=O)oc3ccccc32)C1` (stereo not drawn), the fluorescence intensity was 3850 (inactive).

Take `CCCC(=O)N1CCC1(C)C(=O)NCc1ccc(SC)cc1` (stereo not drawn): the fluorescence intensity is 4000 (inactive).

In the case of `O=C(CC1CCCCC1)NCc1ccccc1`, the fluorescence intensity is 3670 (inactive).

`O=S1(=O)CC(NCc2ccccc2)C(Nc2ccc(Cl)cc2)C1` (stereo not drawn): the fluorescence intensity was 3670 (inactive).

In the case of `CC1CC(C)CN(C(=O)CSc2nnc(CSc3ncccn3)n2C)C1` (stereo not drawn), the fluorescence intensity is 4260 (inactive).

As for `CC(C)Cn1cc(-c2cncc3nccn23)cn1`, the fluorescence intensity was 4100 (inactive).

Take `COc1ccc(NC(=O)NCc2ccc3c(c2)OCO3)c(OC)c1`: the fluorescence intensity was 5960 (inactive).

In the case of `O=C(C[n+]1ccc2c(c1)nnn2-c1ccccc1)c1ccc(Cl)cc1`, the fluorescence intensity is 5380 (inactive).

On to `CCCNC(=O)c1cc(C2CCCCN2C(=O)OC)on1` (stereo not drawn), for which the fluorescence intensity is 3000 (inactive).

Regarding `NNc1nc2c(Cl)cccc2s1`, the fluorescence intensity is 6940 (inactive).

As to `O=C(c1ccc(Cl)c([N+](=O)[O-])c1)N1CCN(c2ccccc2)CC1`, the fluorescence intensity was 4410 (inactive).

For `CN1OC[C@@H]2CN(S(=O)(=O)c3cccc(C(F)(F)F)c3)[C@H](c3ccc(-c4cc5ccccc5o4)cc3)C[C@@H]21`, the fluorescence intensity is 3760 (inactive).

For the compound `Cc1ccc2c(c1)N(CC(=O)N1CCCC(C)C1)C(=O)CO2` (stereo not drawn), the fluorescence intensity is 6170 (inactive).

Regarding `Cc1cc(C)n2c(Nc3c(C)cccc3C)c(CCc3ccccc3)nc2n1`, the fluorescence intensity is 5430 (inactive).

For `COC(=O)CCSc1nccn1Cc1ccccc1`, the fluorescence intensity was 20500 (active).

For the compound `CN(c1cccc(NC(=O)Nc2ccc(Cl)cc2)c1)S(C)(=O)=O`, the fluorescence intensity was 16900 (active).

Take `Nc1nnnn1/N=C/c1cccc(Br)c1`: the fluorescence intensity is 3440 (inactive).

`Cc1ccn2c(=O)nc(SCC(=O)NCc3ccc(F)cc3)nc2c1`: the fluorescence intensity was 16300 (active).

On to `COc1ccc(CCN2C(=O)C(C)=C(C)C2=O)cc1OC`, for which the fluorescence intensity is 3920 (inactive).

Regarding `c1ccc2c(C[n+]3csc4ccccc43)cccc2c1`, the fluorescence intensity is 24500 (active).

Take `CC(=O)c1ccc(N2CCN(S(=O)(=O)c3ccc4c(c3)CC(=O)N4C)CC2)cc1`: the fluorescence intensity is 4560 (inactive).

`CC1OC2C(OC1C)N(S(C)(=O)=O)CCN2S(C)(=O)=O` (stereo not drawn): the fluorescence intensity is 15900 (inactive).

Consider `Cc1cccc(NC(=O)CSc2nnc(CCCCCNC(=O)OC(C)(C)C)o2)c1C`, for which the fluorescence intensity was 20100 (active).

Consider `C=C(Br)Cn1c(CCCC)nc2ccccc21`, for which the fluorescence intensity was 3410 (inactive).

For `CCN1CCN(CCCCOc2ccccc2F)CC1`, the fluorescence intensity is 9580 (inactive).

For `CCOc1ccc(S(=O)(=O)Nc2nc3cc(OC)ccc3s2)cc1`, the fluorescence intensity was 20400 (active).

Regarding `CC(C)(C)N1C(=O)c2c(C(=O)OCc3ccccc3)[nH]c(-c3ccccc3)c2C1=O`, the fluorescence intensity was 5800 (inactive).

With `CSCC(NS(=O)(=O)c1ccc(C)cc1)C(=O)O` (stereo not drawn), the fluorescence intensity is 4880 (inactive).

Take `CCCCc1c(-c2ccc(Br)cc2)ncn1CCc1ccccc1OC`: the fluorescence intensity is 5930 (inactive).

For the compound `COc1ccc(Nc2nc(-c3ccccc3)cs2)cc1`, the fluorescence intensity is 23300 (active).

Turning to `COc1ccc(CC(N)c2csc(NC(=O)NC(c3ccccc3)c3ccccc3)n2)cc1` (stereo not drawn), the fluorescence intensity is 3610 (inactive).

As to `COc1ccc(NC(=O)C2(C)Cc3c(-c4ccc(C(N)=O)cc4)ccnc3O2)cc1` (stereo not drawn), the fluorescence intensity was 3540 (inactive).

Take `COc1ccc(S(=O)(=O)N2CCC(C(=O)N3CCc4ccccc4C3)CC2)cc1OC`: the fluorescence intensity was 18500 (active).

Turning to `CC(=O)c1cccc(-c2cnc3c(NC=O)cc(-c4ccccc4Oc4ccccc4)cn23)c1`, the fluorescence intensity is 2970 (inactive).

Consider `Cc1ccc(S(=O)(=O)N(C)c2ccc(C(=O)NCC3(N(C)C)CCCCC3)cc2)cc1`, for which the fluorescence intensity is 5740 (inactive).

On to `COc1cccc(CNc2nc(NCc3cccs3)nc3ccsc23)c1`, for which the fluorescence intensity is 3840 (inactive).

In the case of `Cc1ccc(-c2nc(COC(=O)c3c(C)noc3C)cs2)cc1`, the fluorescence intensity was 9900 (inactive).

In the case of `O=C(NC1CCCC1)C1c2ccccc2OCC(=O)N1CC(F)(F)F` (stereo not drawn), the fluorescence intensity was 6700 (inactive).

In the case of `C=CCn1c(SCc2c(C)noc2C)nc2sc3c(c2c1=O)CCC(C)C3` (stereo not drawn), the fluorescence intensity is 2390 (inactive).

Regarding `CC1Cc2ccccc2N1C(=O)CSc1nnc(C2CC2)n1C` (stereo not drawn), the fluorescence intensity was 4920 (inactive).

As for `COC(=O)C1(C(=O)OC)C/C=C\CN(S(=O)(=O)c2ccccc2[N+](=O)[O-])CCC1`, the fluorescence intensity was 5420 (inactive).

Take `O=C(OCCN1C(=O)c2ccccc2C1=O)Oc1ccccc1`: the fluorescence intensity is 4060 (inactive).

In the case of `O=C(NCC1CCCO1)C(C(=O)c1ccccc1)n1cc(Cl)ccc1=O` (stereo not drawn), the fluorescence intensity was 19700 (active).

`CCOC(=O)c1c(C)[nH]c(C(=O)OCC(=O)N2CCCC2=O)c1C`: the fluorescence intensity is 6230 (inactive).

For `CC(C)[C@@H](C(=O)OCC(=O)c1ccc2c(c1)NC(=O)CO2)N1C(=O)c2ccccc2C1=O`, the fluorescence intensity is 3880 (inactive).

Turning to `O=C(Nc1nnc(Cc2ccc(Cl)cc2)s1)c1ccncc1`, the fluorescence intensity is 5560 (inactive).

For `Cc1ccccc1N1C(=O)C2ON(c3ccccc3)C(c3ccncc3)C2C1=O` (stereo not drawn), the fluorescence intensity is 23600 (active).

`O=[N+]([O-])c1ccc(CN2CC(N3CC=CC3)CS2(=O)=O)cc1` (stereo not drawn): the fluorescence intensity is 6550 (inactive).

On to `CCCCc1nnc(NC(=O)CSc2nc(N)cc(=O)[nH]2)s1`, for which the fluorescence intensity was 4560 (inactive).

For the compound `O=C(CN1CCOCC1)N/N=C/c1ccc(-c2ccc(Br)cc2)o1`, the fluorescence intensity is 6290 (inactive).

With `O=C(NC1CCCC1)c1ccc(Br)s1`, the fluorescence intensity is 17100 (active).

For the compound `O=C(CNC(=O)c1ccccc1F)c1ccc(Br)cc1`, the fluorescence intensity was 4100 (inactive).

For the compound `O=C(O)c1ccc(F)c(S(=O)(=O)Nc2ccccc2)c1`, the fluorescence intensity is 9990 (inactive).

Take `CN(CC1CCCN(CCc2cccc(C(F)(F)F)c2)C1)C(=O)c1ccc2nc[nH]c2c1` (stereo not drawn): the fluorescence intensity is 5960 (inactive).

As to `COCCCNc1ccn2nc(-c3ccc(CC(C)C)cc3)cc2n1`, the fluorescence intensity was 3740 (inactive).

Consider `COc1ccc(NC(=O)CN2C(=O)COc3ccc(S(=O)(=O)N4CCOCC4)cc32)cc1`, for which the fluorescence intensity was 4800 (inactive).

With `CC1(C)C(=O)C2(CCCCC2)C(=O)OC1c1cccs1` (stereo not drawn), the fluorescence intensity is 20700 (active).

As for `CC1CCN(c2ccc([N+](=O)[O-])c(SCCO)c2)CC1`, the fluorescence intensity was 6270 (inactive).

On to `NC(=O)C1CCN(C(=O)COc2ccc3c4c(c(=O)oc3c2)CCC4)CC1`, for which the fluorescence intensity was 5000 (inactive).

On to `Cc1ccc(NC(=O)NC(=O)N(C2CCCCC2)S(=O)(=O)c2ccccc2)cc1`, for which the fluorescence intensity is 9210 (inactive).

In the case of `Cc1cc(C)cc(OCC(=O)Nc2cc(NC(=O)COc3cc(C)cc(C)c3)cc(C(=O)O)c2)c1`, the fluorescence intensity is 3790 (inactive).

For the compound `COC(=O)c1ccccc1NC(=O)C1CC(=O)N(c2ccc(OC)cc2)C1` (stereo not drawn), the fluorescence intensity is 3990 (inactive).

Turning to `N#Cc1c(NCCO)ccc([N+](=O)[O-])c1NCCO`, the fluorescence intensity is 3950 (inactive).

Turning to `CC1=C(C(=O)Nc2ccc(Cl)cc2)C(c2ccco2)NC(=O)N1` (stereo not drawn), the fluorescence intensity was 21000 (active).

`Cc1ccc(COc2ccc(/C=N/NC(=O)CN3CCCCC3)cc2)cc1`: the fluorescence intensity is 3530 (inactive).

For `C=CCn1c(COc2ccccc2C)nnc1SCC(=O)O`, the fluorescence intensity is 2820 (inactive).

For `O=C(CCNC(=O)c1ccc(Cl)cc1)NC1CCCc2ccccc21` (stereo not drawn), the fluorescence intensity was 5920 (inactive).

Consider `CC(C)C(OC(=O)c1cccs1)C(=O)NC1CCCCC1` (stereo not drawn), for which the fluorescence intensity is 9640 (inactive).
